# Experimental data reported in PubChem BioAssay AID1004 (SRMLSC, 2008).
# Values without a mark were called inactive. Active and inactive are the calls of the source.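 The calls were made as follows: active = viability at 10 µM of 29.74% or lower, 3 SD below the compound median; inactive = the rest.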
# Experiment: viability of HCT116 lacking mutant beta-catenin – cell-based, DP diverse set, validation, pilot screen (AID 1004)
# Conditions: HCT116 (mutant beta-catenin deleted) viability, CellTiter-Glo, 60 h; at 10 µM; active compounds read low
row,SMILES,viability
1,CCOC(=O)c1c(N)sc(C)c1-c1ccccc1,108%
2,CSc1ccc(/C=C2/C(C)=C(CC(=O)O)c3cc(F)ccc32)cc1,96%
3,C=C(C)C1CC=C(C)C(O)C1 (stereo not drawn),94.9%
4,COc1ccc2cc1Oc1ccc(cc1)C[C@H]1c3c(cc4c(c3Oc3cc5c(cc3OC)CCN(C)[C@@H]5C2)OCO4)CCN1C,66.6%
5,COc1cc([C@@H]2c3cc4c(cc3[C@H](O)[C@H]3COC(=O)[C@H]23)OCO4)cc(OC)c1OC,37.4%
6,CN=C(NC#N)NCCSCc1nc[nH]c1C,98.3%
7,CCN(CC)C(=S)SSC(=S)N(CC)CC,76.5%
8,O=C(c1ccc(OCCN2CCCCC2)cc1)c1c(-c2ccc(O)cc2)sc2cc(O)ccc12,86.1%
9,OCCN(CCO)c1nc(N2CCCCC2)c2nc(N(CCO)CCO)nc(N3CCCCC3)c2n1,109%
10,O=c1[nH]cnc2ccccc12,98.6%
11,C[C@H](CS)C(=O)N1CCC[C@H]1C(=O)O,93.8%
12,COC(=O)CCc1c(C)[nH]c(C(=O)OCc2ccccc2)c1C,100%
13,C[C@]12CCC(=O)C=C1CC[C@@H]1[C@@H]2[C@@H](O)C[C@@]2(C)[C@H]1CC[C@]2(O)C(=O)CO,98.9%
14,CN(C)c1ccc(/C=C2\C(=O)Nc3ccccc32)cc1,80.2%
15,CC(C)C[C@@H](NC(=O)[C@@H](O)[C@H](N)Cc1ccccc1)C(=O)O,92.8%
16,C=CCc1ccc(O)c(-c2cc(CC=C)ccc2O)c1,99.2%
17,C[C@@H]1C[C@@H]([C@@H](C)CC2CC(=O)NC(=O)C2)C(=O)[C@@H](C)C1,27.8% (active)
18,O=C1OC(c2cc(I)c(O)c(I)c2)(c2cc(I)c(O)c(I)c2)c2ccccc21,97.5%
